Measurements reported in PubChem BioAssay AID382 (SGCOxCompounds, 2006).
Activity calls are given as the source filed them. No rule for the calls is given here.

target: Dual specificity protein kinase CLK1 (Homo sapiens) (UniProt P49759); assay: ligand-induced CLK1 melting temperature shift – biophysical, recombinant human kinase, DSF (AID 382); conditions: Recombinant CLK1, thermal shift (DSF), at 10 µM, protein 1.7 µM, buffer 10 mM HEPES, pH 7.5, NaCl 150 mM, with 50 µM L-Arg/L-Glu (1:1), stronger effect = higher value
Sequence (P49759 whole entry, looked up): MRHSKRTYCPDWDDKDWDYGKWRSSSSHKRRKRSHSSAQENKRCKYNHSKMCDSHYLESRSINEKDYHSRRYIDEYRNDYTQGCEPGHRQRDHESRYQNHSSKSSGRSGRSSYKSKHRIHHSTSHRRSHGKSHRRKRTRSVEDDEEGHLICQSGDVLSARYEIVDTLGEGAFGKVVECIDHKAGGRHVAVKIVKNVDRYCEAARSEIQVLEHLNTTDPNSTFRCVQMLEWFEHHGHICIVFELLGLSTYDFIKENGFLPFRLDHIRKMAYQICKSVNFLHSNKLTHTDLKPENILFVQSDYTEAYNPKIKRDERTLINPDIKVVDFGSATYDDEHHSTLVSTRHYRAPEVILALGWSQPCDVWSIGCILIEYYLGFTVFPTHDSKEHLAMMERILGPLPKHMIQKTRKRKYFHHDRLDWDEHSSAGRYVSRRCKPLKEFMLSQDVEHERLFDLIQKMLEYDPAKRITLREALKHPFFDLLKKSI

Tm shift, active:
COc1ccc(Nc2nc(N)c(C(=O)c3ccc(Cl)cc3)s2)cc1 4.4 Celsius
Nc1nc(Nc2cccc(Cl)c2)sc1C(=O)c1ccc(F)cc1 4 Celsius
Nc1nc(Nc2ccccc2)sc1C(=O)c1ccc(F)cc1 3.2 Celsius

same assay, conditions: Recombinant CLK1, thermal shift (DSF), at 10 µM, protein 2 µM, buffer 10 mM HEPES, NaCl 150 mM, stronger effect = higher value

Tm shift, active:
O=c1c(O)c(-c2ccc(O)cc2)oc2cc(O)cc(O)c12 5.97 Celsius
O=c1cc(-c2ccccc2)oc2cc(O)c(O)c(O)c12 4.05 Celsius
O=C1C(=O)C(c2cccc(O)c2)Oc2ccccc21 (centres undefined) 3.88 Celsius
O=c1cc(-c2ccc(O)c(O)c2)oc2cc(O)cc(O)c12 5.77 Celsius
N=C(N)SCCCn1cc(C2=C(c3c[nH]c4ccccc34)C(=O)NC2=O)c2ccccc21 10.3 Celsius
Cc1cc(O)c2c(c1)C(=O)c1cc(O)cc(O)c1C2=O 3.11 Celsius
CC(C)C(CO)Nc1nc(Nc2cccc(Cl)c2)c2ncn(C(C)C)c2n1 (centres undefined) 6.23 Celsius

same assay, conditions: Recombinant CLK1, thermal shift (DSF), at 10 µM, protein 2 µM, buffer 10 mM HEPES, NaCl 150 mM, with 50 mM Arg/Glu, stronger effect = higher value

Tm shift, active:
CCN1/C(=C/C(C)=O)Sc2ccc(OC)cc21 6.91 Celsius
CC(C)[C@@H](CO)Nc1ccc2ncc(-c3ccc(C#N)cc3)n2n1 5.84 Celsius
FC(F)(F)Oc1cccc(-c2cnc3ccc(NC4CCOCC4)nn23)c1 5.17 Celsius

same assay, conditions: Recombinant CLK1, thermal shift (DSF), at 10 µM, protein 2 µM, buffer 10 mM HEPES, pH 7.5, NaCl 150 mM, stronger effect = higher value

Tm shift, active:
c1ccc(-c2cnc3ccc(NCc4cccs4)nn23)cc1 3.23 Celsius
CC(C)c1ccc(Nc2ccn3ncc(-c4ccsc4)c3n2)cc1 4.63 Celsius
Nc1ncc(-c2ccncc2)nc1NC1CCCCC1 3.7 Celsius

same assay, conditions: Recombinant CLK1, thermal shift (DSF), at 10 µM, protein 2 µM, buffer 10 mM HEPES, pH 7.5, NaCl 150 mM, with 50 µM L-Arg/L-Glu (1:1), stronger effect = higher value

Tm shift, active:
COC(=O)c1ccc(-c2cnc3ccc(NC4CCOCC4)nn23)cc1 4.3 Celsius
O=C1NCc2c1c1c3ccccc3[nH]c1c1[nH]c3ccccc3c21 3.1 Celsius
Oc1cccc(-c2cnc3ccc(NC4CCOCC4)nn23)c1 5.1 Celsius
CCC(CO)Nc1ccc2ncc(-c3ccc(CO)cc3)n2n1 (centres undefined) 5.3 Celsius
COCCNc1ccc2ncc(-c3cccc(C(C)=O)c3)n2n1 5.1 Celsius
COc1cccc(-c2cnn3ccc(Nc4cccc(Cl)c4)nc23)c1 6 Celsius
COc1cncc(-c2cnc3ccc(NC4CCOCC4)nn23)c1 3.2 Celsius
Nc1cccc(-c2cnn3ccc(Nc4cccc(Cl)c4)nc23)c1 3.6 Celsius
CC(C)[C@@H](CO)Nc1ccc2ncc(-c3cccc(C(F)(F)F)c3)n2n1 5.1 Celsius
CCC(CO)Nc1ccc2ncc(-c3ccc(C(=O)O)cc3)n2n1 (centres undefined) 4.8 Celsius
CCC(CO)Nc1ccc2ncc(-c3cccc(CO)c3)n2n1 (centres undefined) 5.3 Celsius
CC(C)[C@@H](CO)Nc1ccc2ncc(-c3cccc(O)c3)n2n1 4.2 Celsius
Cc1cc(Nc2nc(-c3ccccc3)nc3ccccc23)n[nH]1 5.8 Celsius
OCC1=C(O)C(O)[C@@H](N2CNc3cc(Cl)c(Cl)cc32)O1 (some centres undefined) 3.1 Celsius
CCCCc1c(-c2ccc(O)cc2)[nH]c2nccnc12 3.5 Celsius
O=C1NC(=O)C(c2cn(CCCn3ccnc3)c3ccccc23)=C1Nc1ccccc1 5.8 Celsius
CCC(CO)Nc1ccc2ncc(-c3cccc(OC(F)(F)F)c3)n2n1 (centres undefined) 5.3 Celsius
Fc1ccc(-c2cnc3ccc(NC4CCOCC4)nn23)cc1 5.3 Celsius
